# Pf Dd2 inh – blocks in vitro growth of P. falciparum Dd2 | P. falciparum Dd2 growth, SYBR Green, 72 h | Potency, µM (doses to about 28.9 µM), without a hit: at the top dose activity, negative = inhibition, most hits filed as inhibitors | actives 4.3% (n = 120,000) | AID 1347417; active means well fitted inhibition curve with a large enough effect;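 further: plate controls were DMSO vehicle for no effect and reference drug for full effect; nearly all actives have a fitted effect of over 65% in size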
#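 Infected erythrocytes (Dd2, 0.3% parasitemia, 2.5% hematocrit final) are added to compound in RPMI-1640/Albumax II medium, grown 72 h at 37C in low oxygen, then lysed with saponin/Triton-X containing SYBR Green and read by fluorescence.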
# Active calls of the source: *; i = inactive; [ ] = remark or other dose. Only a selection was taken, and hits are over-represented in it overall. Potency means the concentration at half of the fitted maximal effect.
SMILES,Pf Dd2 inh
Cc1ccsc1C(=O)N1CCC(C2CCN(S(C)(=O)=O)CC2)C1 (stereo not given),-8%
COc1ccc(Br)c2c1-c1nc(NC(=O)c3ccc(F)cc3)sc1C2,2.8µM*
COc1cccc(CN2CCCC(C(=O)NCc3ccncc3)CCNC(=O)CC2)c1 (stereo not given),-5%
CCC(=O)N1CCC(N2CC(OC)C23CCOCC3)CC1 (stereo not given),2%
Cc1ccc(C(=O)N2CC(c3nnc(-c4ccncc4)o3)C3(CCOCC3)C2)c(C)c1 (stereo not given),-11%
O=C1[C@H]2CN(Cc3cccc(Cl)c3F)C[C@H]2C(=O)N1CCc1ccccc1,20%
Cc1cc(OC2CN(Cc3ccc(F)cc3)C2)ccc1F,i
CCOc1cc(CNc2ccc(O)cc2)cc(Cl)c1OCc1ccccc1,13µM*
COc1ccc(S(=O)(=O)NCC2CCCN(Cc3ccc(-c4ccco4)cc3)C2)cc1 (stereo not given),-14%
COc1ccc([C@@H]2CN(C(=O)c3sccc3C)[C@@H]3C4CCN(CC4)[C@@H]32)cc1,10µM*
Cc1ccc(NC(=O)CN(C)S(=O)(=O)c2cccc3cccnc23)cc1F,i
CCn1ncc(CN(C)C(=O)CC2C(=O)NCCN2C(C)C)c1C (stereo not given),-22%
CN1C[C@@H](NC(=O)c2cccnc2)C[C@H]1c1nc(-c2ccncc2)no1,-28%[44.1 µM]
Cc1cccc(NC(=O)N2C[C@@H](F)C[C@H]2C(=O)N2CCc3ccccc3C2)c1C,7.9µM*
Cc1cc(C)cc(NC(=O)N2c3ccccc3CC2c2noc(C3CCOCC3)n2)c1 (stereo not given),-18%
COc1ccccc1NC(=O)C1=C(C)Nc2nc3ccccc3n2C1c1cccc(OC)c1OC (stereo not given),i
Cc1ccccc1C(=O)N1CCC2(CC1)CN(c1ncccn1)CC2CO (stereo not given),20%
Cc1cc(Nc2ncncc2-c2nc(-c3ccccc3)no2)ccc1F,i
CN1C[C@@H](NC(=O)c2ccc(F)cc2)C[C@H]1c1nc(-c2ccccc2)no1,11µM*
Cn1nc(-c2cccs2)cc1[C@H]1CN2CC[C@H]1C[C@@H]2CNS(=O)(=O)c1ccccc1,i
c1ccc(Nc2cc3c(cn2)CN(Cc2cccs2)CCN3)cc1,7.9µM*
O=C(NC[C@H]1OC[C@@H](NCc2ccccn2)[C@@H]1O)c1ccccc1,-20%[44.1 µM]
CC(=O)c1ccc(NC(=O)OC[C@H]2C[C@@H]3CCN2C[C@@H]3c2cc(-c3cccs3)nn2C)cc1,-25%
O=C(COc1ccc(Cl)cc1Cl)Nc1cccc2cccnc12,11%
O=S(=O)(c1cnc[nH]1)N1CCC(c2nc(CCOCC3CCCC3)no2)C1 (stereo not given),i
SMILES,Pf Dd2 inh
CN(CCc1ccccn1)C(=O)CCC[C@@H]1[C@H]2CCCN3CCC[C@@H](CN1C(=O)c1cccnc1)[C@@H]23,-11%
CC[C@H]1CN2CC[C@H]1C[C@@H]2CNS(=O)(=O)c1ccccc1,i
Cc1ccc(C2=NC3(CCN(C(=O)Cc4cccc(F)c4)CC3)ON2)cc1,-24%
COCCN1C(=O)c2ccccc2C(C(=O)Nc2ccc(OC)cc2OC)C12CCCC2 (stereo not given),-14%
Cc1ccc(C(=O)N2CCc3sc(C(=O)NCc4ccc(N(C)C)cc4)cc3C2)cc1,-20%
CCCC1=Nc2cc(C(=O)NCCc3ccc(OC)c(OC)c3)ccc2Sc2ccc(C)cc21,10µM*
COCCN1C(=O)c2ccccc2C(C(=O)Nc2ccc(NC(C)=O)cc2)C12CCCCC2 (stereo not given),-19%
Cc1cc(C(=O)N2C[C@@H]3CCCN4CCC[C@@H]([C@H]34)[C@H]2CCCC(=O)N2CCOCC2)nn1C,-21%
Cc1ccc(OCc2nc(C3CCCN3C(=O)c3sc(C)nc3C)no2)cc1 (stereo not given),i
O=C(c1cccc(N2CCCC2=O)c1)N1CCCC(O)(CN2CCCC2)C1 (stereo not given),-4%
COc1ccc(C[C@H](N)C(=O)NCc2c(C)ncc3c2CCNC3)cc1,-11%
Cc1c(O)cccc1C(=O)N1CCCN(Cc2ccc(F)cc2)C(C(C)C)C1 (stereo not given),4µM*
N#Cc1cccc(NC(=S)N[C@H]2CO[C@H]3[C@@H]2OC[C@@H]3n2nnnc2Oc2cccc(N3CCOCC3)c2)c1,8.9µM*
CCc1ccc(C(=O)NC2CCN(c3cc(-c4ccc(OC)cc4)[nH]n3)CC2)cc1,i
COCc1cccc(-c2n[nH]c3c2CC(=O)N(Cc2ccccc2)C3)c1,i
COc1ccc(NC(=O)c2ccc3c(c2)OCCN(C2CCC2)C3)c(F)c1,i
Cn1c(=O)c2c(-c3ccccc3)n(CCCO)cc2n(C)c1=O,3%
COc1ccc(-c2cc(N3CCC(NC(=O)c4cccc(F)c4)CC3)n[nH]2)cc1,-13%
COc1ccc(CC(=O)N2CCc3nc(C4CC4)nc(-c4ccc(Cl)cc4)c3C2)cc1,i
COc1ccc(-c2onc(C)c2C)cc1S(=O)(=O)NCc1ccc(Br)cc1,24%
Oc1cccc(Nc2nc(-c3ccccc3)nc3ccccc23)c1,-1%

# High-throughput results from PubChem BioAssay.
